From the supplement of paper PMC13380429

Columns and labels:
[1] = tested on: Vero E6 infected with SARS-CoV-2; experiment: morphology score (similarity to uninfected cells); higher = more like uninfected cells; conditions: 24 h
[2] = tested on: Vero E6 infected with SARS-CoV-2; experiment: SARS-CoV-2 infection rate relative to infected DMSO; higher = more infection, active = 60 or less; conditions: 24 h

Compound | morphology score [1] | SARS-CoV-2 infection rate [2]
Clc1ccc2nsnc2c1NC1=NCCN1 [tizanidine] (10 µM) | -0.0251 | 112% (inactive)
O=c1c(O)c(-c2ccc(O)cc2O)oc2cc(O)cc(O)c12 [morin] (10 µM) | 0.0742 | 108% (inactive)
CC(=O)c1ccc(NS(C)(=O)=O)c(Oc2ccc(F)cc2F)c1 (10 µM) | 0.115 | 92.5% (inactive)
COC(=O)C1=C(C)NC(C)=C(C(=O)OCCCN2CCC(c3ccccc3)(c3ccccc3)CC2)[C@@H]1c1cccc([N+](=O)[O-])c1 [dexniguldipine] (0.833333 µM) | 0.134 | 97.5% (inactive)
CO[C@H]1[C@H](O)[C@@H](O)[C@@H](O)[C@H](O)[C@@H]1O [pinitol] (10 µM) | -0.0343 | 114% (inactive)
Cc1ccc(C(=O)c2cc(O)c(O)c([N+](=O)[O-])c2)cc1 [tolcapone] (10 µM) | 0.192 | 110% (inactive)
Cc1cc2nc3c(=O)[nH]c(=O)nc-3n(C[C@H](O)[C@H](O)[C@H](O)COP(=O)(O)O)c2cc1C [riboflavin-5-phosphate-sodium] (10 µM) | 0.173 | 102% (inactive)
CN(C/C=C/C#CC(C)(C)C)Cc1cccc2ccccc12 [terbinafine] (10 µM) | 0.413 | 81% (inactive)
Cc1ccc(NC(=O)c2cccc(N(C)C)c2)cc1NC(=O)c1ccc(O)cc1 (10 µM) | -0.0598 | 97.5% (inactive)
CC[C@H]1OC(=O)[C@H](C)[C@@H](O[C@H]2C[C@@](C)(OC)[C@@H](O)[C@H](C)O2)[C@H](C)[C@@H](O[C@@H]2O[C@H](C)C[C@H](N(C)C)[C@H]2O)[C@](C)(O)C[C@@H](C)C(=O)[C@H](C)[C@@H](O)[C@]1(C)O [erythromycin] (10 µM) | -0.171 | 102% (inactive)
Cc1csc(S(=O)(=O)N(CC(C)C)c2cc3c(cc2OCc2ccc(C(=O)O)cc2)CCC3)n1 (10 µM) | -0.0439 | 107% (inactive)
CC(CCc1ccc(O)cc1)NCC(O)c1ccc(O)cc1 (stereo not given) [ractopamine] (10 µM) | -0.0659 | 111% (inactive)
C=CC1=C(C)c2cc3[nH]c(cc4nc(cc5[nH]c(cc1n2)c(C)c5CCC(=O)O)C(CCC(=O)O)=C4C)c(C)c3C=C [protoporphyrin-IX] (10 µM) | -0.0298 | 115% (inactive)
Nc1nc2[nH]cnc2c(=S)[nH]1 [thioguanine] (0.833333 µM) | 0.218 | 98.5% (inactive)
C[C@@H]1CCO[C@H]2Cn3cc(C(=O)NCc4ccc(F)cc4F)c(=O)c(O)c3C(=O)N12 [dolutegravir] (10 µM) | 0.0816 | 112% (inactive)
O=C(NCCN1CCC2(CC1)C(=O)NCN2c1cccc(F)c1)c1ccc(F)c(F)c1 (10 µM) | 0.259 | 75.5% (inactive)
C#C[C@]1(O)CC[C@H]2[C@@H]3CCc4cc(OC)ccc4[C@H]3CC[C@@]21C [mestranol] (10 µM) | -0.00302 | 110% (inactive)
CC(C)C[C@H](NC(=O)[C@H](Cc1ccccc1)NC(=O)c1cnccn1)B(O)O [bortezomib] (10 µM) | -0.0961 | 96.5% (inactive)
O=C(O)CNC(=O)c1c(O)c2ccccc2n(Cc2ccccc2)c1=O (10 µM) | -0.000636 | 102% (inactive)
COc1cc(OC)c(OC)cc1C=O [asaraldehyde] (10 µM) | -0.0171 | 110% (inactive)
CO[C@H]1C[C@@H]2CC[C@@H](C)[C@@](O)(O2)C(=O)C(=O)N2CCCC[C@H]2C(=O)O[C@H]([C@H](C)C[C@@H]2CC[C@H](n3cnnn3)[C@H](OC)C2)CC(=O)[C@H](C)/C=C(\C)[C@@H](O)[C@@H](OC)C(=O)[C@H](C)C[C@H](C)/C=C/C=C/C=C/1C [zotarolimus] (0.833333 µM) | -0.292 | 119% (inactive)
O=C(O)CCCC[C@@H]1CCSS1 [thioctic-acid] (10 µM) | 0.0028 | 106% (inactive)
N#Cc1ccccc1-c1cc(-c2ccccn2)cn(-c2ccccc2)c1=O [Perampanel] (10 µM) | 0.11 | 90.5% (inactive)
C=C(c1ccccc1OCc1cccc(Cl)c1)n1ccnc1 [croconazole] (10 µM) | 0.0614 | 104% (inactive)
CC(C)Cn1cnc2c(N)nc3ccccc3c21 [imiquimod] (10 µM) | 0.0803 | 106% (inactive)
